Reference: article PMC5700166

What follows are sequences tested against T1, GST-Nv-NF-kB (Ser allele) (Nematostella vectensis, UniProt A7UNT2 2-411) (assay: protein-binding microarray (PBM); PBM: ~300 nM protein, 6 mM HEPES pH 7.8, 80 mM KCl, 0.5 mM EDTA, 0.5 mM EGTA, 6% glycerol, 35 ng/ul poly-dIdC, 1% milk, 1 h, room temperature; Ap Aiptasia and Nv Nematostella (sea anemones) / Co Capsaspora / Aq Amphimedon (sponge) / Dm Drosophila / Hu human; RHD is the Rel homology domain; high values mean tight binding). Conditions: dsDNA, one strand shown.
T1 sequence: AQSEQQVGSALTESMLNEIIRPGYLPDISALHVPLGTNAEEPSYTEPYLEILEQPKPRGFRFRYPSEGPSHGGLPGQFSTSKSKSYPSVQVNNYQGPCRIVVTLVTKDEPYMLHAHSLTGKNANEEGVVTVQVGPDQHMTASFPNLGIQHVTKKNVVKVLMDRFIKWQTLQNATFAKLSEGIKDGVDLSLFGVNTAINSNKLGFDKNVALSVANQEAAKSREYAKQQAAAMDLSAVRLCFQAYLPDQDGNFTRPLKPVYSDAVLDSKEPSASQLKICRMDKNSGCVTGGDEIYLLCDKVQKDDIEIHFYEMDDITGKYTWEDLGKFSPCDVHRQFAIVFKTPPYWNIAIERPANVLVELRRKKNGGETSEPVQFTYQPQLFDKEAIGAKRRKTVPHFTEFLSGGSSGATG

In order of rising binding signal:
1. CCGATTAACATCATAAAAAAAAATGATGTTAATCGGGTCTTGATTCGCTTGACGCTGCTG  1.09 z-score
2. CCGATTAACATCAGGGCATGCCCTGATGTTAATCGGGTCTTGATTCGCTTGACGCTGCTG  1.33 z-score
3. CCGATTAACATCACGCGTCTACCTGATGTTAATCGGGTCTTGATTCGCTTGACGCTGCTG  1.34 z-score
4. CCGATTAACATCAGGAGACCCCCTGATGTTAATCGGGTCTTGATTCGCTTGACGCTGCTG  2.64 z-score
5. CCGATTAACATCATACCCCCCCATGATGTTAATCGGGTCTTGATTCGCTTGACGCTGCTG  3.11 z-score
6. CCGATTAACATCATTTTACCTTGTGATGTTAATCGGGTCTTGATTCGCTTGACGCTGCTG  3.39 z-score
7. CCGATTAACATCAGGGGCTTCCATGATGTTAATCGGGTCTTGATTCGCTTGACGCTGCTG  3.55 z-score
8. CCGATTAACATCAAAAATTCACCTGATGTTAATCGGGTCTTGATTCGCTTGACGCTGCTG  3.83 z-score
9. CCGATTAACATCAAGCCCCCCCCTGATGTTAATCGGGTCTTGATTCGCTTGACGCTGCTG  4.25 z-score
10. CCGATTAACATCAGGGGGGGACATGATGTTAATCGGGTCTTGATTCGCTTGACGCTGCTG  4.34 z-score
11. CCGATTAACATCAAACCCCCCCATGATGTTAATCGGGTCTTGATTCGCTTGACGCTGCTG  4.41 z-score
12. CCGATTAACATCAATACCCCCCCTGATGTTAATCGGGTCTTGATTCGCTTGACGCTGCTG  4.49 z-score
13. CCGATTAACATCAAACAGTCCCCTGATGTTAATCGGGTCTTGATTCGCTTGACGCTGCTG  4.53 z-score
14. CCGATTAACATCAAAATTCCCGATGATGTTAATCGGGTCTTGATTCGCTTGACGCTGCTG  4.77 z-score
15. CCGATTAACATCAGGGGGGATACTGATGTTAATCGGGTCTTGATTCGCTTGACGCTGCTG  4.8 z-score
16. CCGATTAACATCAAAGCACCCCCTGATGTTAATCGGGTCTTGATTCGCTTGACGCTGCTG  4.9 z-score
17. CCGATTAACATCAATCCCCCCCGTGATGTTAATCGGGTCTTGATTCGCTTGACGCTGCTG  4.97 z-score
18. CCGATTAACATCAAACCCCCCCCTGATGTTAATCGGGTCTTGATTCGCTTGACGCTGCTG  5.04 z-score
19. CCGATTAACATCAAAATAGCCCCTGATGTTAATCGGGTCTTGATTCGCTTGACGCTGCTG  5.05 z-score
20. CCGATTAACATCAGGAGTCCCCCTGATGTTAATCGGGTCTTGATTCGCTTGACGCTGCTG  5.14 z-score
21. CCGATTAACATCAGGCCTTCCCCTGATGTTAATCGGGTCTTGATTCGCTTGACGCTGCTG  5.25 z-score
22. CCGATTAACATCACCCCCCCCCGTGATGTTAATCGGGTCTTGATTCGCTTGACGCTGCTG  5.34 z-score
23. CCGATTAACATCAGAAATTACCCTGATGTTAATCGGGTCTTGATTCGCTTGACGCTGCTG  5.41 z-score
24. CCGATTAACATCAAGGGGGATACTGATGTTAATCGGGTCTTGATTCGCTTGACGCTGCTG  5.52 z-score
25. CCGATTAACATCAAGGGGGGGGATGATGTTAATCGGGTCTTGATTCGCTTGACGCTGCTG  5.62 z-score
26. CCGATTAACATCAGGGGATATACTGATGTTAATCGGGTCTTGATTCGCTTGACGCTGCTG  5.69 z-score
27. CCGATTAACATCAGGCGTTCCCCTGATGTTAATCGGGTCTTGATTCGCTTGACGCTGCTG  5.77 z-score
28. CCGATTAACATCAAAAAATCCCTTGATGTTAATCGGGTCTTGATTCGCTTGACGCTGCTG  5.87 z-score
29. CCGATTAACATCAGATCCCCCCCTGATGTTAATCGGGTCTTGATTCGCTTGACGCTGCTG  5.97 z-score
30. CCGATTAACATCAAGGGACTTCCTGATGTTAATCGGGTCTTGATTCGCTTGACGCTGCTG  5.97 z-score
31. CCGATTAACATCAAGGGGGGGAATGATGTTAATCGGGTCTTGATTCGCTTGACGCTGCTG  6 z-score
32. CCGATTAACATCAAAGAGTCCCCTGATGTTAATCGGGTCTTGATTCGCTTGACGCTGCTG  6.03 z-score
33. CCGATTAACATCAGGGGGGAGAATGATGTTAATCGGGTCTTGATTCGCTTGACGCTGCTG  6.04 z-score
34. CCGATTAACATCAAGGGGGGAACTGATGTTAATCGGGTCTTGATTCGCTTGACGCTGCTG  6.05 z-score
35. CCGATTAACATCACGCATCCCCCTGATGTTAATCGGGTCTTGATTCGCTTGACGCTGCTG  6.09 z-score
36. CCGATTAACATCAGAATACCCCCTGATGTTAATCGGGTCTTGATTCGCTTGACGCTGCTG  6.16 z-score
37. CCGATTAACATCAGGATATCCCCTGATGTTAATCGGGTCTTGATTCGCTTGACGCTGCTG  6.27 z-score
38. CCGATTAACATCACCAAACCCCCTGATGTTAATCGGGTCTTGATTCGCTTGACGCTGCTG  6.38 z-score
39. CCGATTAACATCAGGGAAATTAATGATGTTAATCGGGTCTTGATTCGCTTGACGCTGCTG  6.52 z-score
